4 molecules from PubChem BioAssay can be followed below.

Experiment [1] is described as follows: yeast TOR pathway RPL19A-GFP modulators, primary screen, cell-based, S. cerevisiae, multiplex flow cytometry (AID 1862; in the data active = percent of DMSO control GFP below about 86%;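 also: lower values mimic rapamycin by blocking the RPL19A rise seen in DMSO cells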). To be noted: S. cerevisiae RPL19A-GFP strain, flow cytometry fluorescence, 3 h; at 10 µM; stronger effect = lower value. In general terms: In flow cytometry, cells or beads pass a laser one at a time.
The nature of experiment [2]: modulators of MEP2-GFP levels in yeast, primary screen, S. cerevisiae, multiplex flow cytometry (AID 1867;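 active = GFP response, as percent of the DMSO control, above the screen-wide mean plus 3 SD, about 139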;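 also: median GFP channel fluorescence of barcode-gated MEP2-GFP cells measured by flow cytometry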). The note with it: S. cerevisiae MEP2-GFP strain, 3 h, at 10 µM, stronger effect = higher value.
A short description of experiment [3]: modulators of CIT2-GFP expression in yeast, primary screen, S. cerevisiae, GFP fusion, multiplex flow cytometry (AID 1870;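 active = percent response above a set limit, the screen-wide mean plus 3 SD, cut at about 130% in these data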;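 also: barcoded CIT2-GFP strain pooled with four other GFP strains with rapamycin as positive control; median GFP fluorescence per well over plate mean of DMSO wells so 100% = DMSO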). The note with it: 3 h, at 10 µM, stronger effect = higher value.
The nature of experiment [4]: modulators of LAP4-GFP expression in yeast, primary screen, S. cerevisiae, multiplex flow cytometry (AID 1873;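 active = GFP signal, as percent of the solvent control, above the screen mean plus 3 SD, about 149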). To be noted: 3 h, at 10 µM, stronger effect = higher value.
A short description of experiment [5]: modulators of AGP1-GFP expression in yeast TOR pathway, primary screen, cell-based, multiplex flow cytometry, S. cerevisiae (AID 1887;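 active = GFP signal above the screen-wide mean plus 3 SD, that is over about 124.5% of the solvent control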;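 also: AGP1-GFP fusion strain of S. cerevisiae within a five-strain barcoded multiplex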). The note with it: 3 h, at 10 µM, stronger effect = higher value.
Experiment [6] is described as follows: inhibitors of CD8+ T cell-vesicle binding, pilot screen, LFA-1/ICAM-1 modulator project, MLPCN validation set, flow cytometry (AID 2523;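 active = response below a set limit, under 55% cells CD8-positive and vesicle-bound, and CD8 cells' 90th-percentile brightness under 279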;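 as to vesicle binding response: mean PE anti-B7-1 fluorescence of CD8+ cells relative to row control; 100% = QL9-loaded vesicles with DMSO vehicle in the same plate row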). The note with it: 2C mouse CD8+ T cells, at 7 µM, stronger effect = lower value; double positive events: measured here: CD8+/vesicle+ event percentage.
The target in experiment [7] is Integrin beta-1 (Homo sapiens) + Integrin alpha-4 (Homo sapiens) (UniProt P13612+P05556). Nature of the experiment: inhibition of HUTS-21 binding to VLA-4, pilot screen, VLA-4 allosteric modulator project, U937 cells, HUTS-21 mAb, flow cytometry, validation set (AID 2674;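 active = inhibition above 50%, about 3 SD of the validation set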;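 also: antibody binding induced by the VLA-4 ligand LDV present at three times its Kd; 0% = LDV ligand with antibody and no compound and 100% = antibody without LDV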). The note with it: HUTS-21 LIBS mAb binding, at 6.7 µM, stronger effect = higher value.
A short description of experiment [8]: superoxide lowering in aged yeast cells, pilot screen, validation compound set (AID 2706;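 active = superoxide response below 65% of plate, a cut near 3 SD across the whole screen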;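 also: yeast exposed to compound for one week at 30 degrees C before staining; 100% = mean of all compound wells on the same plate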). The note with it: S. cerevisiae aging, superoxide DHE fluorescence; at 10 µM; stronger effect = lower value.
For experiment [9], the target named is Beta-adrenergic receptor kinase 1 (Homo sapiens) (UniProt P25098). Nature of the experiment: GRK2 binders displacing RNA aptamer, biochemical, validation, human GRK2, bead flow cytometry (AID 488806;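 active = aptamer binding inhibition above 30%, about 3 SD of noise from non-fluorescent compounds; inactive = inhibition at or below 30%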). To be noted: bead-bound GRK2, FAM-aptamer displacement, at 10 µM, stronger effect = higher value.
Experiment [10] has as its target Beta-2 adrenergic receptor (Homo sapiens) (UniProt P07550). Briefly: beta2AR agonists driving receptor internalization, pilot screen, cell-based, FAP fluorogen, flow cytometry, validation set (AID 504459;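 active = percent response above 42, roughly 3 SD of non-fluorescent test compounds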;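 also: agonist-driven loss of surface beta2AR via internalization measured by FAP dye flow cytometry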). To be noted: Am2.2-beta2AR cells, FAP surface receptor flow cytometry; at 10 µM; stronger effect = higher value.
For experiment [11], the target named is AP-2 complex subunit beta (Homo sapiens) (UniProt P63010). Briefly: inhibitors of arrestin peptide binding to AP2, pilot screen, biochemical, validation set, GST-AP2 beads, flow cytometry (AID 504541;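 active = inhibition above 54%, about 3 SD of non-fluorescent compounds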;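 also: AP2 carries R879A mutation and is captured from E. coli lysate; bead-bound FITC arrestin peptide fluorescence measuring arrestin peptide binding to AP2; 0% = DMSO wells and 100% = excess unlabeled arrestin peptide control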). The note with it: FITC arrestin peptide, at 10 µM, stronger effect = higher value.
A short description of experiment [12]: yeast V-ATPase proton transport modulators, S. cerevisiae, pHLuorin, HTS validation (AID 504600; in the data active = response above about 15%;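 also: plate controls were DMSO for no effect and reference compound for full effect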). To be noted: S. cerevisiae pHLuorin cytosolic pH, at 10 µM, stronger effect = higher value.
Experiment [13] deals with anti-desmoglein-3 scFv antibody binding to human DSG3. Nature of the experiment: inhibitors of anti-DSG3 scFv binding to DSG3, pilot screen, biochemical, validation compound set, bead-based, flow cytometry (AID 588368;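 active = binding below the plate cutoff, the plate median minus 3 SD, with a reading above zero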;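 also: signal is the median channel fluorescence of bead-bound GFP antibody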). To be noted: Protein G beads, DSG3-Fc, scFv-GFP binding, at 10 µM, stronger effect = lower value.
Experiment [14] deals with Botulinum neurotoxin type F light chain protease (Clostridium botulinum). Nature of the experiment: Botulinum neurotoxin type F light chain protease inhibition, multiplex microsphere flow cytometry, validation set (AID 588459). The note with it: multiplex microsphere protease substrate cleavage assay, at 10 µM, stronger effect = higher value.
The target of experiment [15] is Botulinum neurotoxin type A (Clostridium botulinum) (UniProt P0DPI0). Nature of the experiment: BoNT/A light chain protease inhibitors, biochemical, multiplex microsphere flow cytometry, validation set (AID 588460). The note with it: at 10 µM, stronger effect = higher value.
Experiment [16] addresses Lethal factor (Bacillus anthracis) (UniProt P15917). Nature of the experiment: Lethal factor protease inhibitors, Bacillus anthracis, multiplex microsphere cleavage assay, validation set (AID 588461). The note with it: flow cytometry, at 10 µM, stronger effect = higher value.
Experiment [17] can be described thus: inhibitors of fungal efflux pumps CDR1, CDR2, MDR1, pilot screen, validation compound set, multiplex, phenotypic (AID 588506;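 active = efflux inhibition above 0.42, the validation set average plus 4 SD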;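 also: Nile Red retained in cells so higher fluorescence means more efflux inhibition; 0 = negative control wells and 1 = enniatin B 25 µM full block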). The note with it: S. cerevisiae pump-expressing triplex, Nile Red efflux flow cytometry; at 10 µM; stronger effect = higher value.
The target in experiment [18] is ATP-binding cassette sub-family B member 6 (Homo sapiens) (UniProt Q9NP58). Nature of the experiment: ABCB6 transporter inhibitors, pilot screen, K562-ABCB6 cells, flow cytometry, validation set (AID 588550;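 active = inhibition above the screen-wide mean plus 3 SD, about 51%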;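 also: 0% = DMSO wells and 100% = benzethonium chloride 70 µM positive control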). To be noted: K562-ABCB6 porphyrin accumulation, 1 h, at 10 µM, stronger effect = higher value.
The nature of experiment [19]: promoters of myeloid differentiation in arrested cells, primary screen, cell-based, GFP/MAC1 double positive, flow cytometry, validation set (AID 588685;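 active = differentiation response of at least 50%, scaled between solvent and reference control, from cells with both markers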;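 also: compound exposure lasts four days before antibody staining and flow analysis; 0% = DMSO wells and 100% = 5 µM fulvestrant positive control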). The note with it: ER-HoxA9 marrow cells, stronger effect = higher value.

Results filed as inconclusive are left out. Calls of active or inactive are those of the source. Unless noted, no rule for the calls is given here.

Sequence of Lethal factor (Bacillus anthracis) (P15917 whole entry, looked up): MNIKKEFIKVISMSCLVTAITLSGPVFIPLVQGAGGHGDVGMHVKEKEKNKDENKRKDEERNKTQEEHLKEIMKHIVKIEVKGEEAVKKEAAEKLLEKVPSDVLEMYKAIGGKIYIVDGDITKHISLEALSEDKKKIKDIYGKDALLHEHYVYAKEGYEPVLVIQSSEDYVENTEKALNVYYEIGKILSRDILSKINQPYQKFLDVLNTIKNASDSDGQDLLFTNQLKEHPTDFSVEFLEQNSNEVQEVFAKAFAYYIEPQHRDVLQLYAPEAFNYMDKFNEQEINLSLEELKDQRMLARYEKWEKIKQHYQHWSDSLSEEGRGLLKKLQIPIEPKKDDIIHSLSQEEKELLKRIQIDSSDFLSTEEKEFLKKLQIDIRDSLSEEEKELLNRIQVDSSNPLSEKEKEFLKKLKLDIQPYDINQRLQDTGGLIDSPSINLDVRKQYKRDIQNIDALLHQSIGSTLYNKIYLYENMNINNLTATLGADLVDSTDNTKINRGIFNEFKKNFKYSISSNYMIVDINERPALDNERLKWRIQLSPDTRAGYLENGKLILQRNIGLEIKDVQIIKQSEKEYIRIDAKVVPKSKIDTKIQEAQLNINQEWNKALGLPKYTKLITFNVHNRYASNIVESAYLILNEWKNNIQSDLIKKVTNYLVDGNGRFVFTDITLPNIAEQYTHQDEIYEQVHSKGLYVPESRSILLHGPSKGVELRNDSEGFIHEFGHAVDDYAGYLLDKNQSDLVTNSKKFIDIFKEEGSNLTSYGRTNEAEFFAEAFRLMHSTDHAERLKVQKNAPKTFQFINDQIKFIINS
Sequence of Integrin beta-1 (Homo sapiens) + Integrin alpha-4 (Homo sapiens) (P05556 whole entry, looked up): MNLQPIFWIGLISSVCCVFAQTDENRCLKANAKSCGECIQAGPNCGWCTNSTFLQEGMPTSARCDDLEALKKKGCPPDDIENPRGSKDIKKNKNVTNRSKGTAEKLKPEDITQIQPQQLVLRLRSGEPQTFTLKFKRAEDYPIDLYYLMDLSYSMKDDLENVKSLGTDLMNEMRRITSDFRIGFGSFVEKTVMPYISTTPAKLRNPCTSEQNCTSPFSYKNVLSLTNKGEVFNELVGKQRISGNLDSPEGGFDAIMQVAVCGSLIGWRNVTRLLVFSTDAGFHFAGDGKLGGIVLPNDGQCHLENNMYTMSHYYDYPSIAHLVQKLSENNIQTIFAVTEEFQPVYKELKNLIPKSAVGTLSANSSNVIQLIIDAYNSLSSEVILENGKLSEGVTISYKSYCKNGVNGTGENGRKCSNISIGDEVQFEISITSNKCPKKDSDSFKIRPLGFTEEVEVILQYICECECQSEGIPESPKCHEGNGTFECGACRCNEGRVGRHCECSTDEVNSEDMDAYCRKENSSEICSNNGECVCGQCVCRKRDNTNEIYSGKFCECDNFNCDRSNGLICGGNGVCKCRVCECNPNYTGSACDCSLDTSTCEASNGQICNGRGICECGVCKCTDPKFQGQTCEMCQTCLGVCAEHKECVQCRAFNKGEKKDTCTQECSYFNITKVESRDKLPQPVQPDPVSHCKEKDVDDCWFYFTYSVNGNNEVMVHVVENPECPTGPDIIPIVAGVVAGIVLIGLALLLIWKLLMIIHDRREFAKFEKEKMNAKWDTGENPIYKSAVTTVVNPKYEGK
Sequence of Integrin beta-1 (Homo sapiens) + Integrin alpha-4 (Homo sapiens) (P13612 whole entry, looked up): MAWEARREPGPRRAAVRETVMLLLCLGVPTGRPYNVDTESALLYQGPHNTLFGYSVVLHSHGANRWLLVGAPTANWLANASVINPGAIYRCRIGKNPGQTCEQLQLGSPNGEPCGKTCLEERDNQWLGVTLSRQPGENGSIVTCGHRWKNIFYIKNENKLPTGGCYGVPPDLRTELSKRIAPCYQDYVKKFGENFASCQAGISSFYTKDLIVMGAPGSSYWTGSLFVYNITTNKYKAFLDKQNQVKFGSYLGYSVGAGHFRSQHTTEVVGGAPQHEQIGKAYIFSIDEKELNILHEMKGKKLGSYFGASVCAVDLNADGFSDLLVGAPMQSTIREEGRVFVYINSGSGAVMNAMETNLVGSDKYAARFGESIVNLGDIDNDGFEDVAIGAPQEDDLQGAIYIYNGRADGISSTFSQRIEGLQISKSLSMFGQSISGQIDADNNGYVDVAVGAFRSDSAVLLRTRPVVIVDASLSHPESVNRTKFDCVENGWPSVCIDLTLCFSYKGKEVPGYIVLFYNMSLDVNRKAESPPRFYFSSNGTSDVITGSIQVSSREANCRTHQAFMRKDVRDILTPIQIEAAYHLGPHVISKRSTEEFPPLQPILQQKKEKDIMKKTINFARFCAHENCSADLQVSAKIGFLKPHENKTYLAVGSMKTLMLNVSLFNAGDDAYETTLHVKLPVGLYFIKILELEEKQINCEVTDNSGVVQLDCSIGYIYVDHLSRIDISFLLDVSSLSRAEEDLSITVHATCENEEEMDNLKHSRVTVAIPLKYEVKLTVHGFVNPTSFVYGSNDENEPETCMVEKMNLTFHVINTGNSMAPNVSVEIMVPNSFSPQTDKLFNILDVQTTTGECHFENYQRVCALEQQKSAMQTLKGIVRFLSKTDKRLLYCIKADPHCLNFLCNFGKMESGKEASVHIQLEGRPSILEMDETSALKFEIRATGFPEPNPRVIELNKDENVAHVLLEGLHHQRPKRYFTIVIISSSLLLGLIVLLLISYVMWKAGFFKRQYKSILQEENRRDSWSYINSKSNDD
Sequence of Beta-adrenergic receptor kinase 1 (Homo sapiens) (P25098 whole entry, looked up): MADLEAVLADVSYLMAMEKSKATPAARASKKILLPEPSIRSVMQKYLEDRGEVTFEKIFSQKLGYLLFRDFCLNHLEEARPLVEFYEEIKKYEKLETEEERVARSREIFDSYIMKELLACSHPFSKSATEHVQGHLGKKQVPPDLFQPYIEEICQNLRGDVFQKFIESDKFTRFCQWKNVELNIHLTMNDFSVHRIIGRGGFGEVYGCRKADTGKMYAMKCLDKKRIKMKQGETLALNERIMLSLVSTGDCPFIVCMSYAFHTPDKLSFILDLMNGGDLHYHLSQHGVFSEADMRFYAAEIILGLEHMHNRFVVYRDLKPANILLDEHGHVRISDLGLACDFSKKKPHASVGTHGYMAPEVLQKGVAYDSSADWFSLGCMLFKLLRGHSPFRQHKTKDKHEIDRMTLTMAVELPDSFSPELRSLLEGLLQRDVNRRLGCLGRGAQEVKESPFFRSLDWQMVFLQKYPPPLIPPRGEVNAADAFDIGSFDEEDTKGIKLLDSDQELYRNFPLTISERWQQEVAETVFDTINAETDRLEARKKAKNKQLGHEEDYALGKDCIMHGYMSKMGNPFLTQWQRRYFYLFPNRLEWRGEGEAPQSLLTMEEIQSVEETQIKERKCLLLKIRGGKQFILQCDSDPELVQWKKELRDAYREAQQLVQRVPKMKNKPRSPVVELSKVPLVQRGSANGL
Sequence of Botulinum neurotoxin type A (Clostridium botulinum) (P0DPI0 whole entry, looked up): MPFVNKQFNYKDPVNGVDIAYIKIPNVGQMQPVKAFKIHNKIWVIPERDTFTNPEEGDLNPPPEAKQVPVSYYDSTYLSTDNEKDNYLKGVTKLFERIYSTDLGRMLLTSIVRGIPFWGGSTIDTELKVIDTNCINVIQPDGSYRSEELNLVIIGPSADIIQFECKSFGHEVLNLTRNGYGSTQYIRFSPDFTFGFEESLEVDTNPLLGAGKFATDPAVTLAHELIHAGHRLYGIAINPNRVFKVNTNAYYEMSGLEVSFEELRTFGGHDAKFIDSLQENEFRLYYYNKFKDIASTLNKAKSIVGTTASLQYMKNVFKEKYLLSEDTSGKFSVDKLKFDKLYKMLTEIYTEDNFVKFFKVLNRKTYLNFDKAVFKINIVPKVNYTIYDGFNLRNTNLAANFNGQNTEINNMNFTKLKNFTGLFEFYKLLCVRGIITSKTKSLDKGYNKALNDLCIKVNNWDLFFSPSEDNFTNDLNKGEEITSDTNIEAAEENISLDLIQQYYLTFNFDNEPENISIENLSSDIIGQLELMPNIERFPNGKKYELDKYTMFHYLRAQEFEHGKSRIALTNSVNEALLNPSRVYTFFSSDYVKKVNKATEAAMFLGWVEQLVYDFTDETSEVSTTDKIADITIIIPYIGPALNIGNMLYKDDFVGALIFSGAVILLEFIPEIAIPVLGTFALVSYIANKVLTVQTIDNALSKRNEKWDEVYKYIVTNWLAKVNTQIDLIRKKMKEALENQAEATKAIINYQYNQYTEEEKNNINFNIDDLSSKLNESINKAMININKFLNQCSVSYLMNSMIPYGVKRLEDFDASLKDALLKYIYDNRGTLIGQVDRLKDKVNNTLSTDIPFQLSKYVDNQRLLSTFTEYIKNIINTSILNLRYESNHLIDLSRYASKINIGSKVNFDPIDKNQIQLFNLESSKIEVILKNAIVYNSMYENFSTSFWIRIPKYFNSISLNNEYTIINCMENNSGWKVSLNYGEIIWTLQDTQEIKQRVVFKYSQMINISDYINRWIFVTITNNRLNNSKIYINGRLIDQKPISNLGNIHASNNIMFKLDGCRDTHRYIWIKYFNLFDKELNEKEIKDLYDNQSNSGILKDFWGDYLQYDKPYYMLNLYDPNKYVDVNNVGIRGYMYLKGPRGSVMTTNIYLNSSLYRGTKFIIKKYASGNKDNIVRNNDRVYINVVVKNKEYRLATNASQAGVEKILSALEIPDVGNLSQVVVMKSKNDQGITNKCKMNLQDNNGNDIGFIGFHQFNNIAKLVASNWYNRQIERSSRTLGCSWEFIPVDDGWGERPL
Sequence of Beta-2 adrenergic receptor (Homo sapiens) (P07550 whole entry, looked up): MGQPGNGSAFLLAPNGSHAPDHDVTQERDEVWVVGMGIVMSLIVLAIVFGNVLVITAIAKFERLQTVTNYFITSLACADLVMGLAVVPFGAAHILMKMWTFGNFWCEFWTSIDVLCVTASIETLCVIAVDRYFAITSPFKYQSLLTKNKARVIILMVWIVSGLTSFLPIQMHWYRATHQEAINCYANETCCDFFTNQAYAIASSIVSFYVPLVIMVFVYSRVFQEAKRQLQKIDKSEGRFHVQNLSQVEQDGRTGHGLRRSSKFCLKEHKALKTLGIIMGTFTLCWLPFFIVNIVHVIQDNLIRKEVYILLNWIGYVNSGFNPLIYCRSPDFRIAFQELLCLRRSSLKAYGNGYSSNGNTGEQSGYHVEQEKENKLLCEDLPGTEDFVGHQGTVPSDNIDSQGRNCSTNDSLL

By inhibition is commonly meant the change of the read-out against control, counted positive when it falls. As to `C=C1CC[C@@]2(O)[C@H]3Cc4ccc(O)c5c4[C@@]2(CCN3CC2CC2)[C@H]1O5`, the percent of DMSO control GFP in experiment [1] was 107% (inactive). Also, the GFP response vs DMSO is 95.1% (inactive) in experiment [2] and 90.1% (inactive) in experiment [4]. Besides, the percent response of DMSO control in [3] is 109% (inactive). Besides, in experiment [5], the GFP response, % of DMSO is 102% (inactive). In experiment [6], the double positive events came to 64.3%. Further, the vesicle binding response in experiment [6] was 1650% (inactive). Moreover, the inhibition in [7] is 14.1% (inactive); in [11], -7.26% (inactive); in experiment [14], 2.7% (inactive); in experiment [15] it was -0.2% (inactive); in experiment [16], 8.1% (inactive); in experiment [18] it was 13% (inactive). The superoxide response (% of plate) in [8] is 98.9% (inactive). Besides, the aptamer binding inhibition in experiment [9] is -2% (inactive). For the same molecule, the response in experiment [10] is -8.78% (inactive); in experiment [12] it was 5.8% (inactive). In addition, in experiment [13], the binding (% of control) is 99% (inactive). Moreover, in [17], the efflux inhibition (fraction of control) is -0.26 (inactive). Also, the differentiation response in experiment [19] was 10% (inactive).
For the molecule `COc1cc2c3cc1Oc1cc(ccc1O)C[C@@H]1c4c(cc(OC)c(O)c4Oc4ccc(cc4)C[C@H]3N(C)CC2)CCN1C`, the percent of DMSO control GFP in experiment [1] is 88.2% (inactive). Besides, the GFP response vs DMSO in [2] is 125% (inactive); in experiment [4] it was 81.4% (inactive). In addition, the percent response of DMSO control in [3] is 107% (inactive). Moreover, the GFP response, % of DMSO in [5] is 90.5% (inactive). This molecule also had a double positive events in experiment [6] of 56.5%. Moreover, the vesicle binding response in experiment [6] was 214% (inactive). The inhibition in experiment [7] was 7.43% (inactive); in experiment [11], 19.2% (inactive); in experiment [14], -3.1% (inactive); in [15] it was -3% (inactive); in [16], -7.1% (inactive); in experiment [18] it was 10% (inactive). For the same molecule, the superoxide response (% of plate) in experiment [8] was 92.4% (inactive). Besides, the aptamer binding inhibition in experiment [9] is 2% (inactive). Also, the response in [10] is 17.5% (inactive); in [12], 1.91% (inactive). For the same molecule, in experiment [13], the binding (% of control) is 105% (inactive). Besides, the efflux inhibition (fraction of control) in [17] is 0.05 (inactive). Moreover, the differentiation response in experiment [19] was -3.28% (inactive).
Turning to `O=c1[nH]c(=S)n(-c2ccccc2)c(O)c1/C=N/N1CCCCC1c1cccnc1` (stereo not given), the percent of DMSO control GFP in experiment [1] is 101% (inactive). In addition, the GFP response vs DMSO in experiment [2] is 100% (inactive); in experiment [4], 84.8% (inactive). For the same molecule, the percent response of DMSO control in [3] is 90.8% (inactive). In addition, the GFP response, % of DMSO in experiment [5] was 93% (inactive). The molecule also had a double positive events in experiment [6] of 64%. For the same molecule, in experiment [6], the vesicle binding response was 885% (inactive). In addition, the inhibition in [7] is -37.8% (inactive); in experiment [11] it was 1.04% (inactive); in experiment [14], -0.8% (inactive); in experiment [15], 0.8% (inactive); in [16], -6.8% (inactive); in experiment [18] it was 0% (inactive). In addition, the superoxide response (% of plate) in experiment [8] is 100% (inactive). In experiment [9], the aptamer binding inhibition was 4% (inactive). For the same molecule, the figures for the response in [10] and in [12] were 0.69% (inactive) and 4.77% (inactive), respectively. In experiment [13], the binding (% of control) was 100% (inactive). Moreover, in experiment [17], the efflux inhibition (fraction of control) was -0.04 (inactive). The differentiation response in experiment [19] was 4.15% (inactive).
For `C=C1[C@@H](C)[C@H]2[C@H](Cc3ccccc3)NC(=O)[C@]23OC(=O)/C=C/[C@H](O)CCC[C@@H](C)C/C=C/[C@H]3[C@@H]1O`, the percent of DMSO control GFP in experiment [1] was 106% (inactive). Further, the results for the GFP response vs DMSO in experiment [2] and in experiment [4] were 102% (inactive) and 114% (inactive), respectively. In addition, the percent response of DMSO control in experiment [3] is 106% (inactive). Also, the GFP response, % of DMSO in experiment [5] was 119% (inactive). Further, in [6], the double positive events amounted to 62.1%. The vesicle binding response in experiment [6] was 205% (inactive). In addition, the inhibition in [7] was -2.82% (inactive); in [11] it was -4.43% (inactive); in [14], 2% (inactive); in experiment [15] it was 0.4% (inactive); in [16], -2.5% (inactive); in experiment [18], 7% (inactive). Also, the superoxide response (% of plate) in experiment [8] was 102% (inactive). Besides, the aptamer binding inhibition in experiment [9] was 4% (inactive). In addition, the results for the response in experiment [10] and in [12] were 36.2% (inactive) and 0.39% (inactive), respectively. In addition, the binding (% of control) in [13] is 102% (inactive). Further, the efflux inhibition (fraction of control) in experiment [17] was -0.21 (inactive). The differentiation response in experiment [19] was -4% (inactive).
